Experiment [1] is described as follows: NCI Yeast Anticancer Drug Screen. Data for the rad50 strain (AID 155).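 Further: 0% = growth of vehicle-only cultures of the same strain.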 Conditions: S. cerevisiae rad50 strain growth inhibition, hits give high values. In a few lines:
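Readout: growth inhibition relative to vehicle-treated cultures. Compound exposure was carried out in a genetically defined yeast strain deficient in DNA damage repair.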

Experiment [2] is described as follows: NCI Yeast Anticancer Drug Screen. Data for the mec2-1 strain (AID 157). Conditions: S. cerevisiae mec2-1 strain, hits give high values. The procedure, abridged:
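Vehicle-treated cultures served as reference for growth inhibition of compound-exposed mec2-1 yeast.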

The nature of experiment [3]: NCI Yeast Anticancer Drug Screen. Data for the sgs1 mgt1 strain (AID 161).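 Further: 0% = growth of cultures given vehicle only.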 To be noted: S. cerevisiae sgs1 mgt1 strain, hits give high values. The procedure, abridged:
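Mutant yeast exposed to compound; growth scored against vehicle-only wells.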

Experiment [4] is described as follows: NCI Yeast Anticancer Drug Screen. Data for the cln2 rad14 strain (AID 165).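 Further: 0% = growth equal to vehicle treated cultures.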 To be noted: S. cerevisiae cln2 rad14 strain, hits give high values. The procedure, abridged:
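Each compound was tested on cln2 rad14 yeast. Inhibition of growth was calculated against vehicle-exposed controls.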

Experiment [5] can be described thus: NCI Yeast Anticancer Drug Screen. Data for the bub3 strain (AID 167). To be noted: S. cerevisiae bub3 mutant strain, hits give high values. The procedure, abridged: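 Readout: yeast growth inhibition, expressed relative to vehicle-only wells. The test organism is a mutant strain from a panel with lesions in DNA repair or checkpoint genes.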
Experiment [6] in a line: NCI Yeast Anticancer Drug Screen. Data for the mlh1 rad18 strain (AID 175). Conditions: S. cerevisiae mlh1 rad18 strain growth inhibition, hits give high values. In a few lines: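 Vehicle-treated cultures served as the reference for growth inhibition in a yeast strain carrying DNA damage repair alterations exposed to each compound.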
The mark [7] stands for this setting: at 5.0 µM (retest, dose inferred, filed as 0.5).
Setting [8] is: at 50.0 µM (retest, dose inferred, filed as 5.0).

The structures appear in SMILES notation. Compounds without any hit were thinned out: in the full panel of roughly 79,000, 15% have a hit. Unmarked numbers belong to inactive results. Calls of active or inactive are those of the source. No stated cut-off is given here; in the data, active means growth inhibition above about 70%; inactive means the rest.

The values that follow come from PubChem BioAssay (NCI).

For `OC1(c2ccccc2)CCN(c2c3ccccc3nc3ccccc23)CC1`, the growth inhibition in experiment [1] (setting [7]) was 0%; in experiment [1] (setting [8]), 63%; in experiment [1] (at 50.0 µM), 98.9% (active); in experiment [2] (setting [7]) it was 3%; in experiment [2] (setting [8]) it was 75% (active); in experiment [2] (at 50.0 µM) it was 99.5% (active). Also, the growth inhibition was 6% in experiment [3] (setting [7]); 75% (active) in experiment [3] (setting [8]); 97.6% (active) in experiment [3] (at 50.0 µM); 5% in experiment [4] (setting [7]); 30% in experiment [4] (setting [8]); 99% (active) in experiment [4] (at 50.0 µM). Besides, the growth inhibition was 0% in experiment [5] (setting [7]); 58% in experiment [5] (setting [8]); 99.3% (active) in experiment [5] (at 50.0 µM); -2% in experiment [6] (setting [7]); 68% in experiment [6] (setting [8]); 99.4% (active) in experiment [6] (at 50.0 µM).

In the case of `CC1(C)[C@H]2CC[C@]1(C)[C@H](OC(=O)NNC(=O)O[C@@H]1C[C@@H]3CC[C@@]1(C)C3(C)C)C2`, the growth inhibition in experiment [1] (setting [7]) was 33%; in experiment [1] (setting [8]), 74% (active); in experiment [1] (at 50.0 µM) it was 11.3%; in experiment [2] (setting [7]) it was 37%; in experiment [2] (setting [8]), 59%; in experiment [2] (at 50.0 µM), 22.4%. Moreover, the growth inhibition in experiment [3] (setting [7]) was 26%; in experiment [3] (setting [8]) it was 35%; in experiment [3] (at 50.0 µM) it was 53%; in experiment [4] (setting [7]) it was 30%; in experiment [4] (setting [8]), 38%; in experiment [4] (at 50.0 µM), 47.4%. Moreover, the growth inhibition in experiment [5] (setting [7]) is 35%; in experiment [5] (setting [8]), 51%; in experiment [5] (at 50.0 µM) it was 67.2%; in experiment [6] (setting [7]), 38%; in experiment [6] (setting [8]), 68%; in experiment [6] (at 50.0 µM), -16%.

On to `CC(C)c1ccc2c(c1)CC[C@H]1[C@](C)(C(=O)O)CCC[C@]21C`, for which the growth inhibition was -1% in experiment [1] (setting [7]); 96% (active) in experiment [1] (setting [8]); 91.6% (active) in experiment [1] (at 50.0 µM); 2% in experiment [2] (setting [7]); 96% (active) in experiment [2] (setting [8]); 93% (active) in experiment [2] (at 50.0 µM). For the same compound, the growth inhibition in experiment [3] (setting [7]) is 10%; in experiment [3] (setting [8]), 96% (active); in experiment [3] (at 50.0 µM), 91.8% (active); in experiment [4] (setting [7]), -11%; in experiment [4] (setting [8]), 96% (active); in experiment [4] (at 50.0 µM) it was 91.3% (active). Besides, the growth inhibition in experiment [5] (setting [7]) is -2%; in experiment [5] (setting [8]), 95% (active); in experiment [5] (at 50.0 µM) it was 90.8% (active); in experiment [6] (setting [7]) it was 9%; in experiment [6] (setting [8]) it was 95% (active); in experiment [6] (at 50.0 µM), 91.1% (active).

Consider `CCN(CC)CCOc1ccc(C=C2c3ccccc3-c3ccccc32)cc1`, for which the growth inhibition was 98% (active) in experiment [1] (setting [7]); 99% (active) in experiment [1] (setting [8]); 99.2% (active) in experiment [1] (at 50.0 µM); 99% (active) in experiment [2] (setting [7]); 99% (active) in experiment [2] (setting [8]); 99.2% (active) in experiment [2] (at 50.0 µM). The growth inhibition in experiment [3] (setting [7]) was 99% (active); in experiment [3] (setting [8]), 99% (active); in experiment [3] (at 50.0 µM), 99.3% (active); in experiment [4] (setting [7]) it was 99% (active); in experiment [4] (setting [8]) it was 99% (active); in experiment [4] (at 50.0 µM), 99.1% (active). The growth inhibition in experiment [5] (setting [7]) is 99% (active); in experiment [5] (setting [8]), 99% (active); in experiment [5] (at 50.0 µM) it was 99.2% (active); in experiment [6] (setting [7]), 98% (active); in experiment [6] (setting [8]), 99% (active); in experiment [6] (at 50.0 µM), 98.9% (active).

In the case of `NC(=O)c1oc([N+](=O)[O-])c(-c2ccccc2)c1-c1ccccc1`, the growth inhibition in experiment [1] (setting [7]) is 9%; in experiment [1] (setting [8]), 38%; in experiment [1] (at 50.0 µM), 12.4%; in experiment [2] (setting [7]), 5%; in experiment [2] (setting [8]) it was 50%; in experiment [2] (at 50.0 µM) it was 16.6%. The growth inhibition in experiment [3] (setting [7]) was 14%; in experiment [3] (setting [8]), 61%; in experiment [3] (at 50.0 µM), 55.4%; in experiment [4] (setting [7]), -6%; in experiment [4] (setting [8]) it was 10%; in experiment [4] (at 50.0 µM) it was -22.6%. Besides, the growth inhibition in experiment [5] (setting [7]) was 16%; in experiment [5] (setting [8]), 80% (active); in experiment [5] (at 50.0 µM) it was 92.2% (active); in experiment [6] (setting [7]) it was 11%; in experiment [6] (setting [8]), 78% (active); in experiment [6] (at 50.0 µM), 64.2%.

Regarding `C=C1C[C@H]2C=Nc3cc(OCCCOc4cc5c(cc4OC)C(=O)N4CC(=C)C[C@H]4C=N5)c(OC)cc3C(=O)N2C1`, the growth inhibition in experiment [1] (setting [7]) is 92% (active); in experiment [1] (setting [8]), 95% (active); in experiment [1] (at 50.0 µM), 98.3% (active); in experiment [2] (setting [7]), 94% (active); in experiment [2] (setting [8]), 97% (active); in experiment [2] (at 50.0 µM), 98.7% (active). For the same compound, the growth inhibition is 88% (active) in experiment [3] (setting [7]); 94% (active) in experiment [3] (setting [8]); 97.7% (active) in experiment [3] (at 50.0 µM); 92% (active) in experiment [4] (setting [7]); 97% (active) in experiment [4] (setting [8]); 98.3% (active) in experiment [4] (at 50.0 µM). For the same compound, the growth inhibition in experiment [5] (setting [7]) is 86% (active); in experiment [5] (setting [8]) it was 95% (active); in experiment [5] (at 50.0 µM), 98.6% (active); in experiment [6] (setting [7]) it was 92% (active); in experiment [6] (setting [8]), 95% (active); in experiment [6] (at 50.0 µM), 98.7% (active).

With `COc1ccc(CSC(=S)Nc2ccccc2C(F)(F)F)cc1`, the growth inhibition in experiment [1] (setting [7]) was 8%; in experiment [1] (setting [8]) it was 93% (active); in experiment [1] (at 50.0 µM), 98.3% (active); in experiment [2] (setting [7]) it was 6%; in experiment [2] (setting [8]), 97% (active); in experiment [2] (at 50.0 µM), 99.2% (active). The growth inhibition is 1% in experiment [3] (setting [7]); 99% (active) in experiment [3] (setting [8]); 99.2% (active) in experiment [3] (at 50.0 µM); -1% in experiment [4] (setting [7]); 94% (active) in experiment [4] (setting [8]); 98.6% (active) in experiment [4] (at 50.0 µM). Further, the growth inhibition in experiment [5] (setting [7]) was -3%; in experiment [5] (setting [8]), 96% (active); in experiment [5] (at 50.0 µM), 99% (active); in experiment [6] (setting [7]), 4%; in experiment [6] (setting [8]) it was 95% (active); in experiment [6] (at 50.0 µM), 99% (active).

As to `C=C1CCCCC1C(C(=O)O)(c1ccccc1)c1ccccc1` (stereo not given), the growth inhibition in experiment [1] (setting [7]) is 77% (active); in experiment [1] (setting [8]) it was 98% (active); in experiment [1] (at 50.0 µM), 98.7% (active); in experiment [2] (setting [7]), 71% (active); in experiment [2] (setting [8]) it was 99% (active); in experiment [2] (at 50.0 µM), 99.3% (active). In addition, the growth inhibition in experiment [3] (setting [7]) is 79% (active); in experiment [3] (setting [8]), 99% (active); in experiment [3] (at 50.0 µM), 99.3% (active); in experiment [4] (setting [7]), 72% (active); in experiment [4] (setting [8]), 99% (active); in experiment [4] (at 50.0 µM), 99.3% (active). The growth inhibition was 51% in experiment [5] (setting [7]); 99% (active) in experiment [5] (setting [8]); 98.2% (active) in experiment [5] (at 50.0 µM); 92% (active) in experiment [6] (setting [7]); 99% (active) in experiment [6] (setting [8]); 99.5% (active) in experiment [6] (at 50.0 µM).

For the compound `NNc1cc(C(F)(F)F)nc2ccccc12`, the growth inhibition in experiment [1] (setting [7]) was -133%; in experiment [1] (setting [8]) it was -80%; in experiment [1] (at 50.0 µM), 35.5%; in experiment [2] (setting [7]) it was -48%; in experiment [2] (setting [8]) it was -46%; in experiment [2] (at 50.0 µM), 3.1%. Besides, the growth inhibition in experiment [3] (setting [7]) is -53%; in experiment [3] (setting [8]), -48%; in experiment [3] (at 50.0 µM) it was -21.1%; in experiment [4] (setting [7]), -56%; in experiment [4] (setting [8]), -88%; in experiment [4] (at 50.0 µM), 34.1%. Further, the growth inhibition in experiment [5] (setting [7]) was -65%; in experiment [5] (setting [8]), -75%; in experiment [5] (at 50.0 µM) it was 1.45%; in experiment [6] (setting [7]), -108%; in experiment [6] (setting [8]), -95%; in experiment [6] (at 50.0 µM), 64.8%.

As to `O=Nc1c(NO)c2ccccc2c2ccccc12`, the growth inhibition in experiment [1] (setting [7]) is 5%; in experiment [1] (setting [8]), 96% (active); in experiment [1] (at 50.0 µM), 99.1% (active); in experiment [2] (setting [7]), -2%; in experiment [2] (setting [8]) it was 91% (active); in experiment [2] (at 50.0 µM) it was 96.2% (active). The growth inhibition in experiment [3] (setting [7]) is -8%; in experiment [3] (setting [8]) it was 93% (active); in experiment [3] (at 50.0 µM) it was 97.8% (active); in experiment [4] (setting [7]) it was 2%; in experiment [4] (setting [8]), 82% (active); in experiment [4] (at 50.0 µM) it was 85.8% (active). The growth inhibition was -9% in experiment [5] (setting [7]); 95% (active) in experiment [5] (setting [8]); 98.2% (active) in experiment [5] (at 50.0 µM); 20% in experiment [6] (setting [7]); 95% (active) in experiment [6] (setting [8]); 98.2% (active) in experiment [6] (at 50.0 µM).
